The source made the active and inactive calls. The calls were made as follows: active = hit-call score of the fitted dose curve at least 0.9, where 1 is the maximum; inactive = score below 0.9.
Read-out: urokinase Plasminogen Activator (uPA), PLAU (gene 5328)
Test: BSK_BF4T_uPA: BioMAP Diversity Plus: BF4T Assay for urokinase Plasminogen Activator (uPA) Biomarker Activity (AID 2284275)
Conditions: primary human bronchial epithelial cells with fibroblasts
Procedure: BSK_BF4T is a cell-based, multiplexed-readout assay that uses bronchial epithelial cells and dermal fibroblasts, a human vascular primary cell, with measurements taken at 24 hours after chemical dosing in a microplate: 96-well plate.BSK_BF4TA is an assay component measured in the BSK_BF4T assay. It measures uPA antibody related to regulation of gene expression using ELISA technology.Data from the assay component BSK_BF4TA was analyzed at the endpoint, BSK_BF4TA, in the positive analysis fitting direction relative to DMSO as the negative control and baseline of activity. Using a type of binding reporter, gain or loss-of-signal activity can be used to understand protein changes. To generalize the intended target to other relatable targets, this assay endpoint is annotated to the 'protease' intended target family, where the subfamily is 'serine protease'.
The levels of cell surface (or secreted, indicated by the prefix "s") biomarker endpoints were measured by ELISA. Overt cytotoxicity to cells in confluent adherent cultures (all systems other than the BT system) was assessed by measuring total protein levels using sulforhodamine B (SRB) staining in parallel cultures at the time of biomarker measurements, indicated as SRB endpoints. For proliferation assays for adherent cell types, individual cell types are cultured at sub-confluence and relative cell numbers quantified by SRB staining at time points optimized for each system (48 h: 3C and CASM3C systems; 72 h: BT and HDF3CGF systems; 96 h: SAg system). SRB was performed by staining cells with 0.1% SRB after fixation with 10% TCA and reading wells at 560 nm.Viability and proliferation of PBMC (T cells) was quantified by Alamar Blue reduction for the SAg and BT systems. For PBMC viability (referred to as PBMC Cytotoxicity within the assay endpoint names), cells were plated (75,000/well in a 96-well plate) and then chemical samples added for 1 h before addition of activators, SEB and TSST-1 (20 ng/mL final concentration each). Cells were incubated for 90 h. Then, Alamar Blue (20 uL/well) (Invitrogen, Cat DAL1100) was added for 6 h, and the plates were read with a fluorescence microplate reader at 546/580 nm (excitation/emission). For PBMC proliferation, cells were plated and activated as above but incubated for only 16 h prior to addition of Alamar Blue. Plates were read after 6 h.

SMILES | outcome
O=C(O)C=CC(F)(C(F)(F)F)C(F)(F)F | inactive
FC(F)(F)C(F)(C(F)(F)F)C(F)(F)C(F)(F)CC1CO1 (centres undefined) | inactive
O=C(O)C(F)(F)OC(F)(F)C(F)(F)OC(F)(F)F | inactive
NC(=O)C(F)(F)C(F)(F)F | inactive
O=S(=O)(F)C(F)(F)C(F)(F)C(F)(F)C(F)(F)C(F)(F)C(F)(F)C(F)(F)C(F)(F)F | inactive
OCC(F)(F)OC(F)(F)C(F)(F)OC(F)(F)C(F)(F)OC(F)(F)CO | inactive
O=C(O)C(F)(F)C(F)(F)C(=O)O | inactive
OCC(F)(F)OC(F)(F)C(F)(F)OC(F)(F)CO | inactive
O=C(O)C(F)(F)OC(F)(F)C(F)(F)OC(F)(F)C(=O)O | inactive
C=CC(=O)OCC(F)(F)C(F)F | inactive
CC(O)C(F)(F)C(F)(F)F (centres undefined) | inactive
COC(=O)C(F)(F)C(F)(F)OC(F)(C(F)(F)F)C(F)(F)OC(F)=C(F)F (centres undefined) | inactive
OCC(F)(F)OC(F)(F)C(F)(F)OC(F)(F)C(F)(F)OC(F)(F)F | inactive
O=C(O)C(F)(OC(F)(F)C(F)(F)C(F)(F)F)C(F)(F)F (centres undefined) | inactive

Reference: PubChem BioAssay (EPA / NIEHS)
